Data as given in PubChem BioAssay (NCATS).
Records with an inconclusive call do not appear. Unmarked numbers belong to inactive results. The source made the active and inactive calls. Calls follow the shape of the dose curve; as a rule, active = well fitted cell-killing curve with a large enough effect in the repeat runs; inconclusive = weak or mixed curves, or effect the other way; inactive = flat fitted curve, though single readings scatter.

Assay: qHTS assay for small molecule antagonists of the retinoid-related orphan receptor gamma (ROR-gamma) signaling pathway - cell viability counter screen (AID 720652);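 also: compound exposure lasted 16 hr before ATP read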;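 as to activity change, negative = cytotoxicity: CHO reporter cells with doxycycline-induced ROR-gamma expression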
Details: RORgamma reporter cell line viability counter screen; series mostly up to 92.2 µM; activity change, negative = cytotoxicity: at the top concentration
Summary of the method: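 CHO cells carrying TET-inducible ROR and RORE-luciferase reporter, plated 5 hr, then dosed with compound plus doxycycline. After 16 hr at 37 C, viability read as intracellular ATP by CellTiter-Glo luminescence.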
% is scaled to controls: 0 for no effect and ±100 for the full control effect; potency is read from the fitted curve at half-maximal effect.

SMILES | activity change, negative = cytotoxicity | Potency
[Cl][In]([Cl])[Cl] | -1.12% | –
NC(=O)N/N=C/c1ccc([N+](=O)[O-])o1 | -12.4% | –
CC12CCC(CC1)C(C)(C)O2 | -0.736% | –
CCCCOC(=O)c1ccc(O)cc1 | -2.69% | –
COc1ccccc1O | – | inactive
Cc1c(O)cccc1C(=O)N[C@@H](CSc1ccccc1)[C@H](O)CN1C[C@H]2CCCC[C@H]2C[C@H]1C(=O)NC(C)(C)C | – | 66.8 µM (active)
NCCNCCNCCNCCN | -1.95% | –
CCCCCCCCCCCCOS(=O)(=O)O | – | inactive
Cc1cc2nc3c(=O)[nH]c(=O)nc-3n(C[C@H](O)[C@H](O)[C@H](O)CO)c2cc1C | 18.3% | –
NCCNCCNCCN | -18.4% | –
O=C1c2c(O)cccc2Cc2cccc(O)c21 | -1.07% | –
CC1(C)[C@@H]2CC[C@@]1(C)C(=O)C2 | -11.9% | –
O=C1O[C@H]([C@@H](O)CO)C(O)=C1O | -10.9% | –
Cc1cc(CC(=O)O)n(C)c1C(=O)c1ccc(Cl)cc1 | 2.64% | –
